# Out of some 310,000 compounds screened, about 14,000 (4.5%) showed an effect of 50% or more. Effects have a minus sign here. What follows is part of a selection rich in strong results, with near analogues and random picks from the rest. Where a SMILES comes first, the peptide text is derived from it. The star is where a group is joined. Boc = CC(C)(C)OC(=O)*; OtBu = CC(C)(C)O*
# Target: human ether-à-go-go-related gene (hERG) potassium channel (human, UniProt Q12809)
# Assay: primary screen, population patch clamp on CHO cells stably expressing hERG; higher = less effect of the substance
# 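Further: peak tail current of the secondary pulse compared with the same well before compound.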
# Sequence of human ether-à-go-go-related gene (hERG) potassium channel (Q12809 whole entry, looked up): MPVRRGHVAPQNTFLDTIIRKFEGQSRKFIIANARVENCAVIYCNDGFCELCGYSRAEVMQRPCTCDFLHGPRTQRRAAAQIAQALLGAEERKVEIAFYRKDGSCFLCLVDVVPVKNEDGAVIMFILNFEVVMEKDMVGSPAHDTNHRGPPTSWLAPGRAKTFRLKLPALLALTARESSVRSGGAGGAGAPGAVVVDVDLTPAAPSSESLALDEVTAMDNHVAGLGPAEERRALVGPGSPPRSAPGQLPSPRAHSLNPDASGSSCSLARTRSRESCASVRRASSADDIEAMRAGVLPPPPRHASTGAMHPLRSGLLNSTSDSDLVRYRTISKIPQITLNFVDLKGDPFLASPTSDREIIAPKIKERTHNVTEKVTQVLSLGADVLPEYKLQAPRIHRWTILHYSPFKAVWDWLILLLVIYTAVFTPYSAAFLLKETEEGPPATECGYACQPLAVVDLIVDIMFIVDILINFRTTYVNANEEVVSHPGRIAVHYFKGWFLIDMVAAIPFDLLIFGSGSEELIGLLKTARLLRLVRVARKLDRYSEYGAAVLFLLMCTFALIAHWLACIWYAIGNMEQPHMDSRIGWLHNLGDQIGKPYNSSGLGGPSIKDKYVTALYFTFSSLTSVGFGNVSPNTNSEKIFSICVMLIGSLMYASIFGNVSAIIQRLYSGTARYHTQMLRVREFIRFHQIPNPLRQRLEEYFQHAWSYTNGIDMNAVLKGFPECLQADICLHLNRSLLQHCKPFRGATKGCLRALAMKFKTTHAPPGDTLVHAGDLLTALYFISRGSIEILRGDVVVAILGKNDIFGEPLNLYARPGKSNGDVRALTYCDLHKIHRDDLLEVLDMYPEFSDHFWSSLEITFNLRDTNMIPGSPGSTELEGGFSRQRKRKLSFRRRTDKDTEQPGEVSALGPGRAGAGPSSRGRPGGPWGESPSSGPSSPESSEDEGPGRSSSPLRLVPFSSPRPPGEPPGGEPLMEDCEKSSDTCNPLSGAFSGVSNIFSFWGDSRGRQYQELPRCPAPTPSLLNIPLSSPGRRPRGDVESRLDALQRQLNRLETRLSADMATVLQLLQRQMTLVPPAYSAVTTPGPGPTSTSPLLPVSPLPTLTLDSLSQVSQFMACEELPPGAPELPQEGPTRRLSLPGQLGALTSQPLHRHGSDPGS
row,SMILES,"hERG current change (%, negative = inhibition) at 10uM [%]"
1,CCOC(=O)c1c(C)n(-c2ccccc2)c2ccc(OCCN(C)C)cc12,-10.6
2,COc1ccc(CN2CCN(c3ccccn3)CC2)c(OC)c1C.O=C(O)C(=O)O,-37.1
3,CC(=O)Nc1nc(C(F)(F)F)cs1,7.96
4,N#CCCn1cc(C(=O)Nc2ccccc2Cl)c(-c2ccc([N+](=O)[O-])cc2)n1,-64.4
5,Cc1onc(-c2c(F)cccc2Cl)c1C(=O)OCc1cnc(Cl)s1,-3.61
6,Oc1ccc2ccccc2c1-c1sc(Nc2ccccc2)n[n+]1-c1ccc(F)cc1.[Cl-],-0.475
7,Cc1cccc(C)c1OCc1cc(C(=O)N2CCC(c3ccncc3)CC2)no1,-55.8
8,O=C(NCCc1ccccn1)c1nc(Cn2cc(Br)cn2)no1,11.4
9,CN(CC(=O)NCc1ccccc1)Cc1ccc(Cl)cc1,-22.9
10,O=C(CSc1nnc(-c2ccncc2)n1-c1ccccc1)Nc1ccc(C(=O)O)cc1,25.5
11,CC/C(=N\N=C1\SC(C)C(=O)N1Cc1ccco1)c1ccccc1 (centres unmarked),4.18
12,O=C(C1CCCN(S(=O)(=O)c2ccc(F)cc2)C1)N(Cc1cccs1)C1CC1 (centres unmarked),-78.2
13,CCOc1ccccc1-n1c(CN2CCN(C(=O)c3ccco3)CC2)nc2ccccc2c1=O,-26.2
14,COc1cc2nc(N(CCCN(C)C)C(=O)c3ccc(S(=O)(=O)N4CCc5ccccc5C4)cc3)sc2cc1OC.Cl,-9.41
15,O=C(C1CCCN1S(=O)(=O)c1cccc2cccnc12)N1CCc2ccccc21 (centres unmarked),-31.7
16,C/C(=C\C(=O)c1cccnc1)Nc1ccc(O)cc1,-6.35
17,Cc1ccc(S(=O)(=O)CCC(=O)N2CCc3ccccc32)cc1,-16
18,O=C(CCNS(=O)(=O)c1ccc(Br)cc1)NC1CCN(Cc2ccccc2)CC1,-61.9
19,CN(CC(=O)Nc1ccccc1Br)C(=O)c1ccc(-c2ccc(Cl)cc2)o1,5.51
20,CCCNS(=O)(=O)c1cccc2cccnc12,-6.32
21,COc1cc2c(cc1OC)CN(c1ccc(F)cc1[N+](=O)[O-])CC2,-27.9
22,CCOC(=O)N1CCN(C(=O)/C(=C/c2cccs2)NC(=O)c2cccs2)CC1,-45.7
23,CCN1C(=O)/C(=C/c2ccc3c(c2)CCN3CCCCl)C(=O)NC1=S,-3.76

row,SMILES,"hERG current change (%, negative = inhibition) at 10uM [%]"
1,O=c1c2ccccc2oc2nc(-c3ccco3)n(Cc3ccccc3)c(=O)c12,-9.22
2,CCC(=O)Nc1nc2ccccc2n1CCN1CCOCC1,16.2
3,COc1ccccc1-c1nnc(SCC(=O)NC2CCS(=O)(=O)C2)n1CCc1ccccc1 (centres unmarked),8.05
4,CCc1nc(C)c(C(=O)N2CCCC(C(=O)Nc3cccc(-c4cccc(C)c4)c3)C2)o1 (centres unmarked),-42.5
5,CCOc1cc2c(cc1OCC)C(c1ccc(OC)cc1)N(c1ccccc1)C(=O)C2 (centres unmarked),-57.5
6,O=Cc1c[nH]c2ccc(C(=O)c3ccccc3)cc12,3.97
7,COCCCn1cc(C(=O)c2cc(OC)ccc2OCC(=O)Nc2cc(C)on2)cc(C#N)c1=O,-53
8,COc1ccc(NC(=O)c2cccnc2Sc2ccccc2)c(OC)c1,7.52
9,CN1CCN(C(=O)/C(=C\c2cccs2)NC(=O)c2cccs2)CC1,-72.5
10,CCn1c(CSc2nc(C)cc(C)n2)nnc1SCC(=O)Nc1nc(-c2ccccc2)cs1,-9.09
11,O=C(COc1ccc(Cl)cc1)N1CCN(Cc2ccccc2)CC1,-32.9
12,COc1ccc(CCN2C(=O)C3C4CC(C5C(C(N)=O)=NOC45)C3C2=O)cc1OC (centres unmarked),-2.12
13,CC(C)c1csc(CN2CCN(Cc3ccc(F)cc3)C(CCO)C2)n1 (centres unmarked),-35.3
14,CCOCCc1nnc(NC(=O)c2cccc(F)c2)s1,0.0842
15,CCOc1cc(C(=O)Nc2ccc([N+](=O)[O-])cn2)cc(OCC)c1OCC,-29
16,COc1ccc(-n2c(-c3ccccc3)nnc2-c2ccc(Cl)cc2)cc1,4.96
17,CCN1CCCC1CNC(=O)C(=O)Nc1ccccc1OC (centres unmarked),-15
18,COc1ccc(CC(=O)NCc2nnc(SCC(=O)Nc3ccc(OC)cc3)n2C)cc1,4.08
19,Cc1nc(NCCCO)c(C#N)c2c1COC(C)(C)C2,-15
20,CCn1nc(C)c(CN2CCCC(CO)(Cc3cccc(Cl)c3)C2)c1C (centres unmarked),-40.8
21,O=C(c1nc2ccc(Cl)cn2c1CN1CCCC1)N1CCc2ccccc2C1,-10.6
22,O=C(Cc1ccsc1)NNC(=O)c1ccc(F)cc1,-18.8
23,CC(=O)c1ccc(OCCCC(=O)Nc2cc(S(=O)(=O)N(C)C)ccc2C)cc1,0.514

row,SMILES,"hERG current change (%, negative = inhibition) at 10uM [%]"
1,O=S(=O)(Nc1ccc(N2CCOCC2)cc1)c1ccc(F)cc1,4.3
2,COC(=O)c1ccc(NC(=O)CSc2nnc(C)n2-c2ccccc2)cc1,-2.35
3,O=C(NNC(=O)c1ccccn1)c1cccc([N+](=O)[O-])c1,8.7
4,CCC(=O)NC(C)c1nc2ccccc2n1C (centres unmarked),1.29
5,CS(=O)(=O)c1nc(S(=O)(=O)c2ccc(Cl)cc2)c(N2CCC3(CC2)OCCO3)s1,-59.3
6,CCOC(=O)CN1C(=O)CSc2ccccc21,0.699
7,Cc1nn(Cc2ccccc2)c(C)c1NC(=O)c1cccs1,14
8,CCCCCCOc1ccc(/C(C)=N/NC2=NCCN2)cc1[N+](=O)[O-],-81.3
9,COc1ccc(NC(=O)COC(=O)CN2C(=O)NC(C)(C)C2=O)cc1,2.55
10,CC(=O)Nc1ccc(S(=O)(=O)N2CC(=O)NC(=O)C2)cc1,29.9
11,CCOC(=O)c1nc(C)n(-c2cc(Cl)ccc2Cl)n1,1.64
12,CCCCN(CC)C(=O)/C=C/c1cccc([N+](=O)[O-])c1,-63.5
13,Cc1ccc2nc3c(cc(C(N)=S)c(=N)n3CCCOC(C)C)c(=O)n2c1,-74.4
14,CN(C(=O)CSc1nnnn1-c1ccc(O)cc1)C1CCS(=O)(=O)C1 (centres unmarked),14.8
15,Cc1cc(O)c(N)c(C)c1Cl.Cl,-4.7
16,CCn1c(SCC(=O)N=Nc2c(O)[nH]c3ccccc23)nc2ccccc21,-11.9
17,CCOC(=O)N1CCN(C(=O)c2cc(COc3cccc(C(C)=O)c3)on2)CC1,1.62
18,COCCn1c(SCC(=O)Nc2cc(C(C)(C)C)nn2-c2ccccc2)nnc1-c1ccncc1,-60
19,CCCc1c(C)c2cc(C)ccc2[nH]c1=O,-25.3
20,Cc1sc2ncn(CC(=O)NCCCC(=O)N3CCN(Cc4ccc5c(c4)OCO5)CC3)c(=O)c2c1C,-6.94
21,CCC(C)NCCC(=O)Nc1ccc(Cl)c(S(=O)(=O)Nc2ccc(Cl)cc2)c1 (centres unmarked),-53.6
22,O=C(Cn1c(CO)nc2ccccc21)Nc1cc(C(F)(F)F)ccc1N1CCOCC1,1.37
23,O=C(Nc1cccc(C(F)(F)F)c1)C(Sc1cccc[n+]1[O-])c1ccccc1 (centres unmarked),-42.7

row,SMILES,"hERG current change (%, negative = inhibition) at 10uM [%]"
1,CC1CCN(CCCNC(=O)CCc2nnc3n(CCc4ccccc4)c(=O)c4ccccc4n23)CC1,-76.8
2,Cc1cccc(-c2nc(CSCC(=O)NCCCN3CCOCC3)c(C)o2)c1,-11.3
3,CCOc1ccc(CN2CCN(CC3CC3)CC2CCO)cc1 (centres unmarked),-67.1
4,Cc1nc([N+](=O)[O-])c(N2CCOCC2)n1Cc1ccccc1,9.64
5,Cl.c1ccc2c(CN3CCCCCC3)c[nH]c2c1,-18.1
6,CCn1ccnc1CNCc1ccc(OCC(O)CN(C)Cc2ccccc2)cc1 (centres unmarked),-11.7
7,O=C(CSc1ncnc2ccccc12)Nc1cc(S(=O)(=O)N2CCCCC2)ccc1Cl,14.4
8,Cc1ccc(OCc2cc(C(=O)N(C)CC3CCOCC3)no2)cc1C,-13.1
9,Cc1ccc(S(=O)(=O)NC2CCCC2)cc1C,-9.68
10,O=C(Nc1cc2c3c(c1)CC(=O)N3CCC2)C1CCCCC1,-5.43
11,CC1CCCC(C)N1C(=O)CSc1nc2c(c(=O)n(C)c(=O)n2C)n1C (centres unmarked),5.34
12,Cc1ccc(NN2C(=O)C=CC2=O)cc1,0.632
13,CCOCCCn1c(=N)c(S(=O)(=O)c2ccc(C)cc2)cc2c(=O)n3cc(C)ccc3nc21,11.6
14,Cc1ccc(OCC(=O)N2CCC(N3CC(C)CC(C)C3)CC2)cc1 (centres unmarked),-45.5
15,CN(C)CCNc1nc2c(c(=O)[nH]c(=O)n2C)n1CCOc1ccccc1,-5.88
16,Fc1ccc(OCc2nc(-c3cccs3)no2)cc1,-9.58
17,Brc1ccccc1-c1nnc(COc2ncnc3ccccc23)o1,-8.52
18,CC(NC(=O)C(CC(=O)OC(C)(C)C)NC(=O)OC(C)(C)C)C(N)=O (centres unmarked) (Boc-Asp(OtBu)-Ala-NH2; configuration not given here),-5.99
19,CCN(c1ccccc1)S(=O)(=O)c1ccc(C(=O)Nc2ccccn2)cc1,-8.37
20,O=C(NCCc1ccccc1)c1ccc(NCC2CCCO2)c([N+](=O)[O-])c1 (centres unmarked),-68.9

# Reference: PMC4336329 (PLoS ONE, 2015)
